From PubChem BioAssay (NCATS)
Several values for one entry are separate records, joined by “and”; a condition that tells them apart may be missing. Equal values may be shown once. Records with an inconclusive call do not appear. A call without a number means that no potency is given here. More than one record can exist for a structure, and the calls need not agree. Activity calls are given as the source filed them. Unless noted, calls follow the shape of the dose curve; as a rule, active = well fitted inhibition curve with a large enough effect; inconclusive = small, poorly fitted or top-dose-only effect; inactive = no such curve, though single readings can be large or run the other way.

Experiment: Primary qHTS for small molecule stabilizers of the endoplasmic reticulum resident proteome: Secreted ER Calcium Modulated Protein (SERCaMP) assay (AID 1508630); also: potency is read from the fitted curve at half-maximal effect
Conditions: SH-SY5Y GLuc-SERCaMP (Gaussia luciferase released on ER calcium loss) secretion, thapsigargin, luminescence; series mostly up to 38.4 µM
Method in brief: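 GLuc-SERCaMP-expressing SH-SY5Y cells, pretreated 16 h with compound, are challenged with thapsigargin to empty ER calcium stores; after 4 h, coelenterazine is added directly to the medium and luminescence is imaged.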

Compound | Potency
CCOC(=O)c1ncn2c1CN(C)C(=O)c1cc(F)ccc1-2 | inactive
Cc1cn([C@H]2C=C[C@@H](CO)O2)c(=O)[nH]c1=O | inactive
CC(C)Cc1ccc(C(C)C(=O)O)cc1 (stereo not drawn) | inactive
CC(C)(C)C(=O)Oc1ccc(S(=O)(=O)Nc2ccccc2C(=O)NCC(=O)O)cc1 | inactive
O=C1N(c2ccccc2)c2ccccc2C1(Cc1ccncc1)Cc1ccncc1 | inactive
Clc1ccc(C(c2ccccc2Cl)C(Cl)Cl)cc1 (stereo not drawn) | inactive
COC(=O)Nc1nc2ccc(C(=O)c3cccs3)cc2[nH]1 | inactive
CCC1(C)CC(=O)NC1=O (stereo not drawn) | inactive
Nc1nnc(-c2cccc(Cl)c2Cl)c(N)n1 | inactive
Clc1ccc2nsnc2c1NC1=NCCN1 | inactive
CC(C)(Oc1ccc(C2CC2(Cl)Cl)cc1)C(=O)O (stereo not drawn) | inactive
CC[N+](CC)(CC)CCOc1cccc(OCC[N+](CC)(CC)CC)c1OCC[N+](CC)(CC)CC | inactive
COc1ccc2[nH]cc(CCNC(C)=O)c2c1 | inactive
CN1C(C(=O)Nc2ccccn2)=C(O)c2ccccc2S1(=O)=O | inactive
CCN1CCCC1CNC(=O)c1cc(S(=O)(=O)CC)c(N)cc1OC (stereo not drawn) | inactive
COc1ccc(C2CNC(=O)C2)cc1OC1CCCC1 (stereo not drawn) | inactive
CC(C)NCC(O)COc1ccc(CCOCC2CC2)cc1 (stereo not drawn) | inactive

Compound | Potency
CC[C@@]1(O)C(=O)OCc2c1cc1n(c2=O)Cc2cc3c(CN(C)C)c(O)ccc3nc2-1 | inactive
Cc1cc(C(C)(C)C)c(O)c(C)c1CC1=NCCN1 | inactive
C[C@H]1c2cccc(O)c2C(O)=C2C(=O)[C@]3(O)C(O)=C(C(N)=O)C(=O)[C@@H](N(C)C)[C@@H]3[C@@H](O)[C@@H]21 | inactive
Cc1cc(C(C)(C)C)cc(C)c1CC1=NCCN1 | inactive
NS(=O)(=O)c1cc2c(cc1Cl)NCNS2(=O)=O | inactive
CCC1(c2ccccc2)C(=O)NCNC1=O | inactive
C[C@](N)(Cc1ccc(O)c(O)c1)C(=O)O | inactive
NCCCCCC(=O)O | inactive and 33.5 µM (active)
O=c1[nH]cc(F)c(=O)[nH]1 | inactive
Cn1c(=O)c2[nH]cnc2n(C)c1=O | inactive
Nc1ccn([C@H]2CC[C@@H](CO)O2)c(=O)n1 | inactive
N[C@@H](Cc1c[nH]c2ccc(O)cc12)C(=O)O | inactive
CCc1cccc2c3c([nH]c12)C(CC)(CC(=O)O)OCC3 (stereo not drawn) | inactive
NC(=O)OCC(COC(N)=O)c1ccccc1 | inactive
CN1CCN2c3ccccc3Cc3ccccc3C2C1 (stereo not drawn) | inactive
COc1cc2c(c(OC)c1OC)-c1ccc(OC)c(=O)cc1[C@@H](NC(C)=O)CC2 | inactive
O=C(C1CCCCC1)N1CC(=O)N2CCc3ccccc3C2C1 (stereo not drawn) | inactive

Experiment: A High-Content qHTS Against Drug Library for the Identification of Small Molecules that Inhibit DYT1 Early Onset Primary Dystonia-Associated Cell Pathology (AID 1645839; calls by dose curve)
Conditions: HEK293 Flp-In EGFP-delE TorsinA, punctate imaging, 48 h; series mostly up to 46.1 µM
Method in brief: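 Readout: %pathology, the punctate EGFP-TorsinA distribution from imaging, as the primary channel and cell count as the toxicity counterscreen. HEK293 Flp-In cells expressing delE TorsinA were induced with tetracycline and treated with compound for 48 h.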

Compound | Potency
CCOC(=O)c1ncn2c1CN(C)C(=O)c1cc(F)ccc1-2 | inactive
Cc1cn([C@H]2C=C[C@@H](CO)O2)c(=O)[nH]c1=O | inactive
CC(C)Cc1ccc(C(C)C(=O)O)cc1 (stereo not drawn) | inactive
CC(C)(C)C(=O)Oc1ccc(S(=O)(=O)Nc2ccccc2C(=O)NCC(=O)O)cc1 | inactive
O=C1N(c2ccccc2)c2ccccc2C1(Cc1ccncc1)Cc1ccncc1 | inactive
Clc1ccc(C(c2ccccc2Cl)C(Cl)Cl)cc1 (stereo not drawn) | inactive
COC(=O)Nc1nc2ccc(C(=O)c3cccs3)cc2[nH]1 | inactive
CCC1(C)CC(=O)NC1=O (stereo not drawn) | inactive
Nc1nnc(-c2cccc(Cl)c2Cl)c(N)n1 | inactive
Clc1ccc2nsnc2c1NC1=NCCN1 | inactive
CC(C)(Oc1ccc(C2CC2(Cl)Cl)cc1)C(=O)O (stereo not drawn) | inactive
CC[N+](CC)(CC)CCOc1cccc(OCC[N+](CC)(CC)CC)c1OCC[N+](CC)(CC)CC | inactive
COc1ccc2[nH]cc(CCNC(C)=O)c2c1 | inactive
CN1C(C(=O)Nc2ccccn2)=C(O)c2ccccc2S1(=O)=O | inactive
CCN1CCCC1CNC(=O)c1cc(S(=O)(=O)CC)c(N)cc1OC (stereo not drawn) | inactive
COc1ccc(C2CNC(=O)C2)cc1OC1CCCC1 (stereo not drawn) | inactive
CC(C)NCC(O)COc1ccc(CCOCC2CC2)cc1 (stereo not drawn) | inactive

Compound | Potency
CC[C@@]1(O)C(=O)OCc2c1cc1n(c2=O)Cc2cc3c(CN(C)C)c(O)ccc3nc2-1 | inactive
Cc1cc(C(C)(C)C)c(O)c(C)c1CC1=NCCN1 | inactive
C[C@H]1c2cccc(O)c2C(O)=C2C(=O)[C@]3(O)C(O)=C(C(N)=O)C(=O)[C@@H](N(C)C)[C@@H]3[C@@H](O)[C@@H]21 | inactive
Cc1cc(C(C)(C)C)cc(C)c1CC1=NCCN1 | inactive
NS(=O)(=O)c1cc2c(cc1Cl)NCNS2(=O)=O | inactive
CCC1(c2ccccc2)C(=O)NCNC1=O | inactive
C[C@](N)(Cc1ccc(O)c(O)c1)C(=O)O | inactive
NCCCCCC(=O)O | inactive
O=c1[nH]cc(F)c(=O)[nH]1 | inactive
Cn1c(=O)c2[nH]cnc2n(C)c1=O | inactive
Nc1ccn([C@H]2CC[C@@H](CO)O2)c(=O)n1 | inactive
N[C@@H](Cc1c[nH]c2ccc(O)cc12)C(=O)O | inactive
CCc1cccc2c3c([nH]c12)C(CC)(CC(=O)O)OCC3 (stereo not drawn) | inactive
NC(=O)OCC(COC(N)=O)c1ccccc1 | inactive
CN1CCN2c3ccccc3Cc3ccccc3C2C1 (stereo not drawn) | inactive
COc1cc2c(c(OC)c1OC)-c1ccc(OC)c(=O)cc1[C@@H](NC(C)=O)CC2 | inactive
O=C(C1CCCCC1)N1CC(=O)N2CCc3ccccc3C2C1 (stereo not drawn) | inactive
